NIH3T3 tox: cytotoxic compounds in NIH 3T3 cells; Potency, µM (series often up to 96.7 µM), for inactives: top-dose activity change, negative = cytotoxicity, actives largely listed as inhibitors; NIH 3T3 viability, CellTiter-Glo ATP luminescence, 48-72 h; 94,000 compounds, 4.3% hits; AID 1345082; further: nearly all actives have a fitted effect of over 55% in size
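Mouse fibroblast NIH 3T3 cells, 400 per well, received compound via pintool and were incubated for 48 or 72 hr prior to CellTiter-Glo ATP luminescence measurement.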
HEK cytotox: cytotoxic compounds in HEK 293 cells; HEK 293 viability, ATP luminescence (CellTiter-Glo), 48-72 h; Potency, µM (series often up to 115 µM), for the others: at the top dose activity change, negative = cytotoxicity, actives largely listed as inhibitors; 94,000 compounds, 6.6% hits; AID 1345083; further: nearly all actives have a fitted effect of over 60% in size
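Luminescence from cellular ATP, measured with CellTiter-Glo, indicates HEK 293 viability. Cells plated at 250 cells/well are treated with compound for 48 or 72 hr at 37 degree Celsius before reagent addition.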
FLuc inh: blocks purified firefly luciferase enzyme activity; Potency, µM (titrated, usually from 115 µM), usual class: inhibitors; purified P. pyralis luciferase, luminescence, biochemical; P08659; 76,000 compounds, 2.5% hits; further: nearly all actives have a fitted effect of over 65% in size
Target sequence (P08659 whole entry, looked up): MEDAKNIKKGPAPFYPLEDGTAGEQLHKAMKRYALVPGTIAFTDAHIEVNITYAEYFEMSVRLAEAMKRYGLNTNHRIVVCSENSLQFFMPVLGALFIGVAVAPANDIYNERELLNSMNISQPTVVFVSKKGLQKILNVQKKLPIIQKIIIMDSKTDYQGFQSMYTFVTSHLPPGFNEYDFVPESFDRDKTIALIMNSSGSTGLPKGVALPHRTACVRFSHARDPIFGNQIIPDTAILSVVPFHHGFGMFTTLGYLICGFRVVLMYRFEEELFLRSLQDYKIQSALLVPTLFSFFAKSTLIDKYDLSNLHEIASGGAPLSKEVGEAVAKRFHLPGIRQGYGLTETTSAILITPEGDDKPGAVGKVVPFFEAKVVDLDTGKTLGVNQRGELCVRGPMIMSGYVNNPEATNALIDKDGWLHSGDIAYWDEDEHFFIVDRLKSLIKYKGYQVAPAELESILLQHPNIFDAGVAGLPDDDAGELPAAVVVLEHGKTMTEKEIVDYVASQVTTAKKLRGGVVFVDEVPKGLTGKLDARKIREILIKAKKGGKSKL
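Purified 10nM P. pyralis luciferase with 10uM D-luciferin and 10uM ATP in 50mM Tris acetate pH 7.5, 10mM Mg acetate, 0.01% Tween-20, 0.05% BSA. qHTS titration; luminescence read by CCD imager.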
hNpr1 antagonist: antagonists of human natriuretic peptide receptor Npr1; 76,000 compounds, 1.6% hits; HEK293 hNpr1 GloSensor cGMP, ANP-stimulated luminescence; Potency, µM (top dose mostly 46.3 µM), without a hit: top-dose activity change, negative = inhibition, usual class: inhibitors; AID 1347048; calls by dose curve; further: nearly all actives have a fitted effect of over 60% in size
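Compound pre-incubated 30 min at room temperature on GloSensor-loaded HEK293 cells stably carrying hNpr1 and the pGS-40F cGMP biosensor. Stimulation uses hNppA at 0.1 nM final; luminescence is taken at baseline and 20 min post-agonist.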
An asterisk follows results filed as active; i = inactive; ? = inconclusive; . = no result given; [ ] = another dose, or the depositor's remark. Most compounds without a hit are left out; they make up all but 11% or so of the library. Unless noted, the call rests on the fitted dose curve; in most records, active means well fitted curve in the direction sought with a large enough effect; inconclusive means small, poorly fitted or top-dose-only effect, or another doubt; inactive means no such curve, though single readings can be large; an effect the other way counts as inactive or inconclusive. On the % scale 0 is the no-effect control and ±100 the full control effect; potency means the concentration at half of the fitted maximal effect.

SMILES	NIH3T3 tox	HEK cytotox	FLuc inh	hNpr1 antagonist
O=C(NC1CCCC1)N1CCN(c2nccc(Nc3ccccc3F)n2)CC1	?	44.7µM*	.	.
COc1ccc(Cn2c(-c3ccccc3)nc(C)c(CCO)c2=O)cc1F	?	?	i	1.3%
CC(=O)Nc1cccc(-c2n[nH]c3c2CC(=O)N(CCOc2ccccc2)C3)c1	35.5µM*	?	i	-30.4%[70.6 µM]
CC1=C[C@@H](CNCc2ccccn2)[C@H](C(C)C)C[C@H]1Cc1nnc(-c2ccccc2)o1	?	79.4µM*	i	?
Cc1cccc(CN2CCc3ncc(C(=O)NCCC(C)C)n3CC2)c1	?	39.8µM*	i	-8.3%[70.6 µM]
Cc1ccc(C(=O)N2CCN(C(=O)c3nnn4c3COC(c3ccccc3)C4)CC2)c(C)c1 (centres undefined)	?	?	i	?
Cc1cc(NC(=O)C2CCN(C(=O)c3ncn4c3COC(c3ccc(F)cc3)C4)CC2)ccc1F (centres undefined)	-12.0%	-13.3%	22.4µM*	-4.0%
COc1ccc2nc3n(c2c1)[C@@H](CNCc1ccccc1)COC3	?	?	i	?
COc1ccc(CC(=O)NC2CCN(Cc3cccc(-c4cccs4)c3)CC2)cc1	-32.1%	-30.8%	.	.
Cc1ccc(CN2CCCCCCNC(=O)CC2c2ccccc2)s1 (centres undefined)	?	39.8µM*	i	-15.4%
Cc1ccc(C)c(C(=O)N2CCN(C(=O)c3nnn4c3COC(c3ccccc3)C4)CC2)c1 (centres undefined)	-15.0%	39.8µM*	i	-22.4%
COc1cccc(NC(=O)Cn2c(N3CCN(c4ccccc4)CC3)nc(C)cc2=O)c1	?	?	i	-0.3%
COCc1ccc2c(c1)c(OC(C)(C)C(N)=O)nn2Cc1cccc(OC)c1	?	?	i	6.5%[70.6 µM]
CCC(c1cccs1)N1C(=O)[C@H]2CN(S(=O)(=O)c3ccc(C)c(C)c3)C[C@H]2C1=O (some centres undefined)	-29.8%	-1.4%	i	-12.0%
COc1cccc(CN2CCc3c(cc(C(=O)Nc4ccc(F)cc4C)n3C)C2)c1	?	?	25.1µM*	-4.0%
CCC(=O)N(C1CCOCC1)C1CCN(Cc2ccc(C)cc2)CC1	-6.3%	3.7%	i	0.2%
O=C(NC1CCCCCC1)C1CCN(C(=O)c2ncn3c2COC(c2ccc(F)cc2)C3)CC1 (centres undefined)	i	3.7%	i	-6.4%
Cc1ccc2oc(C(=O)N(C)Cc3cc(-c4ccccc4)no3)c(C)c2c1	-18.1%	?	i	3.0%
COc1ccc(-c2noc(-c3nc(C(C)C)no3)n2)cc1OC	i	?	i	0.9%
O=C(Cc1ccccc1)N1CCN(c2ccnc3ccnn23)CC1	?	-4.1%[172 µM]	.	.
COC(=O)[C@@H]1Cc2c([nH]c3ccccc23)[C@H]2C[C@@H](NCCN3CCOCC3)C[C@@H](c3ccc(C(F)(F)F)cc3)N21	14.1µM*	7.94µM*	i	?
COc1ccc(OC2CCN(C3CCCC3)CC2)c(C(=O)NCCCN2CCCC2=O)c1	-12.1%	-22.4%	i	2.2%
CN1CCN(C(=O)c2cc(-c3ccccc3C(F)(F)F)nc3c2cnn3C)CC1	-16.0%	2.5%	.	.
CC(C)C[C@@H]1N[C@H](C(=O)NCC2CC2)Cc2cn(Cc3nccn3C)c3cccc1c23	63.1µM*	35.5µM*	i	-3.2%[70.6 µM]
C#CCNC(=O)c1nc(-c2ccc(Cl)cc2)c2ccccn12	?	?	44.7µM*	-0.8%[70.6 µM]
SMILES	NIH3T3 tox	HEK cytotox	FLuc inh	hNpr1 antagonist
COC(=O)[C@@H]1Cc2c([nH]c3ccccc23)[C@H]2C[C@H](N3CCCCC3)C[C@@H](c3ccccc3F)N21	28.2µM*	?	i	3.5%
COc1ccc(C(=O)N2CCCC(n3cc(-c4nc(C)no4)nn3)C2)cc1F (centres undefined)	-19.6%	-4.9%	i	0.0%
O=C(C1CCCC1)N1CCOC[C@H](Oc2ccc(C(F)(F)F)cn2)C1	-14.0%[138 µM]	-18.3%[172 µM]	i	-4.8%[70.6 µM]
O=C(NCc1cccc(Cl)c1)c1ccc2nnc(-c3cc(C(F)(F)F)cc(C(F)(F)F)c3)n2c1	?	14.1µM*	.	.
O=C(Nc1ccc(C2(C(=O)NCc3ccccn3)CCCCC2)cc1)C1CC1	-8.3%	?	i	6.6%
COc1cccc(-c2cccc(CN)c2)c1	?	-26.1%[172 µM]	.	.
CN(Cc1cccnc1)C(=O)CCC[C@H]1NC[C@@H]2C[C@H]1CN(Cc1ccccc1)C2	i	4.8%	i	2.1%
CCOc1ccccc1CN1CCCN(S(=O)(=O)c2ccccc2)CCC(=O)NCC1	?	?	i	-8.4%
CCOc1cccc(CNC(=O)c2ccc3c(c2)N(S(=O)(=O)c2ccccc2)CC3)c1	-17.6%	?	i	-3.7%
COc1ccccc1N1CCN(C(=O)Nc2n[nH]c(Cc3ccccc3)n2)CC1	?	25.1µM*	i	-16.9%
O=C(NC1CCCN(c2ccc3nnc(C4CC4)n3n2)C1)c1ccccc1Cl (centres undefined)	-20.0%	?	.	.
O=C(c1cc(Cl)ccc1F)N1CCCC(n2cc(-c3nc(-c4ccccc4)no3)nn2)C1 (centres undefined)	?	31.6µM*	?	15.8µM*
Cc1cc(C(=O)N2CCC(Cc3nc(-c4cccnc4)n[nH]3)C2)nn1C (centres undefined)	-0.5%	2.6%	i	-0.2%
Cc1ccc(Nc2ccnc(N3CCC(NC(=O)c4ccccc4C)CC3)n2)cc1	25.1µM*	35.5µM*	.	.
O=C(NCc1cccs1)C1CCCN(Cc2cccc(-c3ccsc3)c2)C1 (centres undefined)	?	39.8µM*	.	.
c1cnc2nc(C3CCNC3)[nH]c2c1 (centres undefined)	-3.8%[174 µM]	-12.6%[230 µM]	i	0.0%[70.6 µM]
C#CCNC(=O)c1nc(-c2ccc(Cl)cc2)c2cnccn12	?	?	?	-21.4%[70.6 µM]
COC(=O)CNC(=O)C1CCN(c2nccc(Nc3ccc(C)cc3)n2)CC1	-13.6%	i	.	.
CC1(c2ccccc2)N(Cc2ncccn2)C(=O)OC12CCN(Cc1ccc(F)cc1)CC2 (centres undefined)	-14.0%	?	i	-3.9%
CN(Cc1cccc(CCN)c1)Cc1cccc2ncccc12	?	44.7µM*	i	-4.1%
CCOc1ccc(NC(=O)CCC2CCCN(S(=O)(=O)c3cccc(F)c3)C2)cc1 (centres undefined)	-22.4%	35.5µM*	.	.
Cc1ccc(CN2CCCCCCNC(=O)CC2c2ccccc2)o1 (centres undefined)	?	?	i	-1.4%
COc1ccc(C(=O)NC2CCN(c3ccc4nnc(-c5ccccc5)n4n3)CC2)cc1	?	79.4µM*	.	.
CNC(=O)c1cnc2c(c1)N(Cc1ccccc1)CCC2	?	-7.2%[230 µM]	i	-2.1%[70.6 µM]
CCc1cccc(NC(=O)c2ccc3c(c2)N(CC)C2CCCCCN2C3=O)c1 (centres undefined)	?	31.6µM*	i	1.7%
COc1cccc(C(=O)N2CCCC(C(=O)N3CCC(N4Cc5cccn5C4=O)CC3)C2)c1 (centres undefined)	-14.3%	?	.	.
O=C(c1ccc(OC2CCN(Cc3c[nH]c4ccccc34)CC2)cc1)N1CCCCC1	?	22.4µM*	i	6.7%
